Compounds without any hit were thinned out: in the full panel of roughly 83,000, 20% have a hit.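 Each cell line was grown in a 96-well plate and treated with one concentration of compound for 48 hours. Values below 10 were considered active.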 Values without a mark were called inactive. The source made the active and inactive calls.
Assays:
Assay in all cases: NCI-60 one-dose screen, 48 h (100 = growth as untreated, 0 = no growth, -100 = all killed)
Conditions in all cases: 10 µM unless noted
T-47D breast = test system: T-47D breast
BT-549 breast = test system: BT-549 breast
MDA-MB-435 melanoma = test system: MDA-MB-435 melanoma
SW-620 colon = test system: SW-620 colon
MCF7 breast = test system: MCF7 breast
HCT-116 colon = test system: HCT-116 colon
HCC-2998 colon = test system: HCC-2998 colon
KM12 colon = test system: KM12 colon

Row | Compound | growth (T-47D breast) | growth (BT-549 breast) | growth (MDA-MB-435 melanoma) | growth (SW-620 colon) | growth (MCF7 breast) | growth (HCT-116 colon) | growth (HCC-2998 colon) | growth (KM12 colon)
1 | COc1cc2oc(-c3cccc(NC(=O)c4cc(N)ccc4Cl)c3)cc(=O)c2c(OC)c1OC | 62.4% | 89.4% | 89.5% | 110% | 96.1% | 101% | 101% | 96.4%
2 | Cc1cc(C)c2sc(=O)n(Cc3nnc(SCCC(=O)O)o3)c2n1 | 89.5% | 123% | 103% | 103% | 97% | 103% | 104% | 106%
3 | CN(C)CCN(C)c1ccc2ncc(C#Cc3cncc(C(=O)Nc4ccc(CN5CCN(C)CC5)c(C(F)(F)F)c4)c3)n2n1 | 101% | 111% | 48.4% | -44.9% (active) | -63.7% (active) | -85.9% (active) | 33.9% | -39.8% (active)
4 | CS(=O)(=O)c1ccc(-n2cc(/C=N/O)c(-c3ccccc3)n2)cc1 | 59.1% | 60.7% | 85.9% | 104% | 21.5% | 92.1% | 95.4% | 96.9%
5 | Cc1nn(-c2ccccc2)c2ncnc(N/N=C/c3cccc(O)c3)c12 | 17.8% | 46.8% | 3.94% (active) | 34% | 17.8% | 24% | 72.6% | 29.3%
6 | Cc1ccc(-n2cc(/C=C/C(=O)c3ccc(O)cc3)c(-c3ccc(S(C)(=O)=O)cc3)n2)cc1 | 73.5% | 70.9% | 1.81% (active) | 34% | 24.8% | 26.6% | 104% | 38.3%
7 | CCCn1cnc2c(c1=N)C(c1ccc(Cl)cc1)c1sc3c(C)cccc3c1O2 (stereo not drawn) | 45.9% | 18% | -40% (active) | 25.8% | 17.4% | 9.34% (active) | 15.3% | 10.9%
8 | Nc1nc(N)c2c(n1)NC(c1ccc(Cl)cc1)CC(c1ccc(Nc3nc(NCCO)nc(N4CCOCC4)n3)cc1)=N2 (stereo not drawn) | 74.8% | 71% | 81.7% | 79.4% | 41.9% | 57.3% | 108% | 65.3%
9 | CCNC(=O)N1CCc2cc(OC)c(OCCc3ccc(OC)cc3)cc2C1c1ccc(OC)cc1C (stereo not drawn) | 42.3% | 22.9% | 11.4% | 21.9% | 21.5% | 10.5% | 19.5% | 24.1%
10 | COc1ccc(-c2nn(-c3ccc(S(C)(=O)=O)cc3)cc2/C=N/O)cc1 | 106% | 112% | 109% | 104% | 106% | 107% | 115% | 104%
11 | CC(C)(C)CC(C)(C)n1nnnc1C(Nc1nccs1)c1cc2cccc3ccc4cccc1c4c32 (stereo not drawn) | 75.4% | 91.6% | 102% | 101% | 75.3% | 97.7% | 103% | 99.5%
12 | CCOP(=O)(OCC)OC[C@]12CCC(C)(C)C=C1[C@H]1CC[C@@H]3[C@@]4(C)CC[C@H](OP(=O)(OCC)OCC)C(C)(C)[C@@H]4CC[C@@]3(C)[C@]1(C)CC2 | 13.5% | -20.2% (active) | -38.4% (active) | -48.4% (active) | -47.5% (active) | -59.8% (active) | -50.9% (active) | 3.6% (active)
13 | Clc1ccc(N/N=c2/oc3ccccc3cc2-c2cc3ccccc3[nH]2)cc1 | 40.4% | 80.3% | -71.4% (active) | 78.7% | 53.3% | 66.9% | 95.6% | 58.1%
14 | CCn1c(SCC(=O)Nc2cccc(C(=O)/C=C/c3cc(OC)c(OC)c(OC)c3)c2)nc2ccccc2c1=O | 49.3% | 52.8% | 36.7% | 14.9% | 19.9% | -28.8% (active) | 42.2% | 44.6%
15 | CC(C)(C)c1ccc(C(=O)Nc2sc3c(c2C(N)=O)CCC(O)C3)cc1 (stereo not drawn) | 28.8% | 58.5% | 32.2% | 7.55% (active) | 5.17% (active) | 26.3% | 37.4% | 11.7%
16 | O=C1Nc2ccccc2/C1=C/c1ccc(CO)n1-c1ccc(Cl)cc1 | 62.9% | 55.3% | -25.5% (active) | 32.4% | 24.1% | 23.8% | 78.3% | 13.4%

Row | Compound | growth (T-47D breast) | growth (BT-549 breast) | growth (MDA-MB-435 melanoma) | growth (SW-620 colon) | growth (MCF7 breast) | growth (HCT-116 colon) | growth (HCC-2998 colon) | growth (KM12 colon)
17 | C#Cc1nc(C(C)=O)cs1 | 101% | 98.5% | 104% | 107% | 90.8% | 95% | 114% | 94.7%
18 | COc1cc(-c2ccc3ncnc(NCc4ccccc4)c3c2)cnc1OC | 2.37% (active) | 57.2% | 77.1% | 74.6% | 27% | 78.1% | 73.2% | 95.2%
19 | CCCCCc1ccc(S(=O)(=O)Nc2cccc(-c3csc(NC(=O)CNCCN(C)C)n3)c2)cc1 | 68.3% | 104% | 90.1% | 87.3% | 41.3% | 55.4% | 16.2% | 90.2%
20 | COc1cc(/C=C2\C(=O)Nc3cc(Cl)ccc32)ccc1OCc1ccc(F)cc1 | 94.1% | 95.7% | 103% | 98.2% | 57.1% | 92.9% | 96.8% | 102%
21 | O=C1/C(=C/C=C/c2ccco2)SC(=S)N1c1ccccc1 | 76.8% | 65.2% | 89.1% | 98.9% | 57.4% | 35.3% | 87.3% | 94.4%
22 | C#CCOC(=O)[C@@H]1CCCN1CC#C | 92.6% | 95.2% | 90.9% | 96.7% | 74.9% | 81.6% | 96.7% | 91.5%
23 | Cc1nn(-c2ccccc2)c2ncnc(N/N=C/c3ccccc3O)c12 | 15.6% | 25.6% | 16.3% | 26.2% | 9.62% (active) | 20.9% | 52% | 16.7%
24 | COc1ccccc1-n1cc(C#N)c(N)c1C(=O)c1ccc(Br)cc1 | 60% | 88.9% | 3.09% (active) | 38.7% | 33.5% | 58.8% | 71% | 39.3%
25 | COc1ccc(OC)c(-c2nc(SCC(=O)c3ccc(Br)cc3)nc(Nc3ccc(S(N)(=O)=O)cc3)c2C#N)c1 | 71.1% | 49.4% | -18.6% (active) | 36% | 28.9% | 15.4% | 70.9% | 20.9%
26 | COc1cc2nc(Cl)nc(Nc3cccc(C4=Nc5c(N)nc(N)nc5NC(c5ccc(Cl)cc5)C4)c3)c2cc1OC (stereo not drawn) | 81.7% | 85.2% | 6.34% (active) | 11.2% | 13% | -44.8% (active) | 4.35% (active) | 14.1%
27 | O=C(NCc1ncc[nH]1)c1ccc(-c2nc3ccc4[nH]ncc4c3c3c2CCCC3)cc1 | -3.92% (active) | 0.679% (active) | 14.6% | 5.4% (active) | 1.62% (active) | -4.57% (active) | 12.8% | 4.99% (active)
28 | COc1c(N2CC3CCCNC3C2)c(F)cc2c(=O)c(C(=O)N/N=C/c3ccccc3)cn(C3CC3)c12 (stereo not drawn) | 101% | 106% | 101% | 102% | 84.1% | 81.1% | 113% | 101%
29 | CCOC(=O)c1c(N)c(C#N)cn1-c1cc(OC)c(OC)c(OC)c1 | 112% | 107% | 103% | 98.8% | 91.1% | 113% | 115% | 108%
30 | Cn1cc(-c2nc(N)nnc2-c2c[nH]c3ccc(Br)cc23)c2cc(Br)ccc21 | 32.2% | 48.8% | 11.6% | 29.2% | 30.6% | 17.6% | 81.9% | 27.6%
31 | CCOc1ccccc1NC1=C(Cl)C(=O)c2nc(C)ccc2C1=O | -40% (active) | 44.4% | -85.7% (active) | -66.7% (active) | -59.7% (active) | -79.4% (active) | 20.3% | 60.8%
